Test results: PubChem BioAssay (NCATS)
Results filed as inconclusive are left out. Activity calls are given as the source filed them. Unless noted, calls follow the shape of the dose curve; as a rule, active = well fitted curve in the direction sought with a large enough effect; inconclusive = small, poorly fitted or top-dose-only effect, or another doubt; inactive = no such curve, though single readings can be large; an effect the other way counts as inactive or inconclusive.

Columns and labels:
[1] = biological target: Tyrosine-protein kinase Yes (Homo sapiens) (UniProt P07947); test: qHTS for small molecule inhibitors of Yes1 kinase: Primary Screen (AID 686947); also: nearly all actives have a fitted effect of over 60% in size; also: potency is read from the fitted curve at half-maximal effect
Procedure, shortened: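 ADP-Glo luminescence reports ADP formed by 4 nM Yes1 phosphorylating poly(E4Y) (0.3 mg/mL) with 0.1 mM ATP for 60 min at room temperature, following 20 min compound preincubation; normalised between DMSO wells with and without enzyme.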

[2] = qHTS for small molecule inhibitors of Yes1 kinase: Counter Assay (AID 686950);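 also: no kinase present so only ADP-Glo detection of a fixed ADP amount is tested; luminescence from ADP-Glo reporting ADP in a fixed ATP and ADP mixture; 0% = DMSO wells with ATP plus ADP and -100% = ATP-only wells without ADP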
Procedure, shortened: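 ADP-Glo luminescence read after a 60 min room-temperature incubation of compound with an ATP/ADP mix (0.08 mM/0.02 mM) and no kinase, following a 20 min compound preincubation. Signal scaled between ATP+ADP (max) and 0.1 mM ATP-only (min) wells; Tris pH 7.5, Mg2+, DTT.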

[3] = qHTS Assay for Identifying Gametocytocidal Compounds (AID 743244); also: potency is read from the fitted curve at half-maximal effect;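 as to max response: % is scaled to controls: 0 for no effect and ±100 for the full control effect; actives lower the fluorescent signal which means gametocytes are killed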; details: P. falciparum 3D7 stage III-V gametocytes, alamarBlue, 72 h; max response: stronger effect = lower value
Procedure, shortened: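 Fluorescence at Ex 525/Em 598 nm, recorded 24 h after alamarBlue addition, reports residual metabolic activity of 3D7 gametocytes (stages III–V) following 72 h compound exposure at 37 °C, 5% CO2.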

[4] = qHTS profiling for inhibitors of Plasmodium falciparum (3D7) proliferation (AID 743322; call rule not given here;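 also: infected erythrocytes exposed to compound for 72 h before lysis; 100% = DMSO vehicle wells and 0% = 0.29 µM artemisinin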); details: P. falciparum 3D7 proliferation; at 28.7 µM (top of the series) unless noted
Procedure, shortened: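 Parasite DNA was quantified by SYBR Green I fluorescence (ex 485, em 535 nm) after overnight lysis in saponin/Triton buffer at room temperature. Cultures at 0.3% parasitemia and 2.5% hematocrit were first exposed to compound for 72 h at 37 C; signals were normalised to artemisinin (0.29 uM) and vehicle wells.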

[5] = qHTS profiling for inhibitors of Plasmodium falciparum (DD2) proliferation (AID 743323; call rule not given here); details: lower = more inhibition; at 28.7 µM (top of the series) unless noted
Procedure, shortened: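 1536-well qHTS; infected RBCs 0.3% parasitemia/2.5% Hct final; cpd 72 h 37 C 5% CO2; lysis buffer + SYBR Green I, o/n RT dark; FI 485/535; norm. to 0.29 uM artemisinin and DMSO, plate-stack corrected.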

Tyrosine-protein kinase Yes (Homo sapiens), sequence (P07947 whole entry, looked up): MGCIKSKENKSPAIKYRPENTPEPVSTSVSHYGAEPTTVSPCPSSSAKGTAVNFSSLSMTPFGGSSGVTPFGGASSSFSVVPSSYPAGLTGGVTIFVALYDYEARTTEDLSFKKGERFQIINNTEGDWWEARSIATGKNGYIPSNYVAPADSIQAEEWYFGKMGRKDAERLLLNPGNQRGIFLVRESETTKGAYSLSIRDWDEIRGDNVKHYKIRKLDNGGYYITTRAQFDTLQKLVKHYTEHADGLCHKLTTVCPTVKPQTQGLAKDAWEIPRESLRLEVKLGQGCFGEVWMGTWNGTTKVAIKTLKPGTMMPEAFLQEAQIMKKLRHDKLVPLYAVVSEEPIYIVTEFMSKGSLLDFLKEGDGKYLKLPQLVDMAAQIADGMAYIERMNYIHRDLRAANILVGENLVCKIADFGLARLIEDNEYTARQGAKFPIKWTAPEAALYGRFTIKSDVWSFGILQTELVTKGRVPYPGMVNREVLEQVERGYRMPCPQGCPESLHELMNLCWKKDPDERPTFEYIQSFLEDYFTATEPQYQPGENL

Compound | Potency [1] | outcome [2] | max response [3] | remaining parasite growth % (stronger effect = lower value) [4] [%] | activity, percent of control [5] [%] | Potency [3]
OCCn1cc(-c2ccc3c(c2)CCC3=NO)c(-c2ccncc2)n1 | inactive | inactive | 8.08% (inactive) | 89.8 | 97.1 | –
CN1C(=O)C(Cc2c[nH]c3ccccc23)NC1=S (centres undefined) | inactive | inactive | 15.9% (inactive) | 109 | 91.5 | –
CNC(=O)c1cc(COc2nnc(Nc3ccc(Cl)cc3)c3ccoc23)ccn1 | inactive | inactive | 13% (inactive) | 54.7 | 68.5 | –
CC(C)Oc1cc(Nc2nc(N[C@@H](C)c3ccc(F)cn3)ncc2Cl)[nH]n1 | 6.1 nM (active) | inactive | – | 3.18 | 5.44 | 2350 nM (active)
CCC=CC[C@H]1C(=O)CC[C@@H]1CC(=O)OC | inactive | inactive | 12% (inactive) | 94.5 | 93.1 | –
CCCCc1ccc(NS(=O)(=O)c2ccc(C)c(C(=O)N3CCN(c4cccc(C)c4C)CC3)c2)cc1 | inactive | inactive | 17% (inactive) | 37.4 | 96.6 | –
CCOC(=O)[C@@H](N)CCC(=O)N[C@@H](CSCc1ccccc1)C(=O)N[C@@H](C(=O)OCC)c1ccccc1 | inactive | inactive | – | 51.1 | 92 | –
COc1ccc2c(c1)CC[C@H]1[C@@H]2CC[C@]2(C)[C@@H](NCCCCCCN3C(=O)C=CC3=O)CC[C@H]12 | inactive | inactive | – | – | – | –
COc1cc2nccc(Oc3ccc(NC(=O)Nc4cc(C)on4)c(Cl)c3)c2cc1OC | 772 nM (active) | inactive | 19.1% (inactive) | 62.8 | 62 | –
Cc1ccc(NC(=O)c2ccc(CN3CCN(C)CC3)cc2)cc1Nc1nc(-c2cccnc2)cs1 | 345 nM (active) | inactive | – | 0.463 | 5.7 | –
CCCCn1c(=O)n(Cc2ccccc2F)c(=O)c2[nH]c(Cc3ccc(NC(C)=O)cc3)nc21 | inactive | inactive | 66.3% (inactive) | 71.1 | 63.7 | –
CC(=O)Nc1cccc(-n2c(=O)n(C3CC3)c(=O)c3c(Nc4ccc(I)cc4F)n(C)c(=O)c(C)c32)c1 | inactive | inactive | – | -2.85 | -0.291 | –
